Assay outcomes (PubChem)
Only some compounds are listed: those with a hit (about 28% of all), similar ones and a draw of the others.
CYP2C9 inh: inhibitors of human CYP2C9 | AID 777 | inhibition, % at 5 µM | P11712 | CYP2C9 Supersomes, luciferin-H conversion, luminescence | 96,000 compounds, 20% hits;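 active = blocking of liver enzyme CYP2C9 beyond about 50% at 5 µM, limit read from the data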
Target sequence (P11712 whole entry, looked up): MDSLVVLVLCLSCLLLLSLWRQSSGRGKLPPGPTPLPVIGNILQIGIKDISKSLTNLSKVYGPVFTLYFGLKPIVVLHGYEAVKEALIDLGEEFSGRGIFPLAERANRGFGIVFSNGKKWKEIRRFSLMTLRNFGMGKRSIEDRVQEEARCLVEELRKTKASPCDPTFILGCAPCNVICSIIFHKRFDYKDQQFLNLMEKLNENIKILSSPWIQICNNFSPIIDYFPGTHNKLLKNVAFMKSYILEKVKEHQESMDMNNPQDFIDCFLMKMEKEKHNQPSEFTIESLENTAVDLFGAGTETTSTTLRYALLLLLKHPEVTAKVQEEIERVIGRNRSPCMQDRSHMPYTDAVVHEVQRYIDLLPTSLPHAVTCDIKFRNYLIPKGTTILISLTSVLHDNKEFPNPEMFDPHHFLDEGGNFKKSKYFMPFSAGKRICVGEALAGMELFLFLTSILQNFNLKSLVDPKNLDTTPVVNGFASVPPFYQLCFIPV
CYP2C19 inhib: blocks human cytochrome P450 2C19; P33261; CYP2C19 Supersomes, luciferin-H EGE luminescence, 30 min; inhibition, % at 5 µM; 96,000 compounds, 21% hits;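 active = CYP2C19 inhibition above a set limit at 5 µM in the primary screen, cut at about 50% in these data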;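 also: plate controls were negative control wells for no effect and 2.5 mM tranylcypromine positive control for full effect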
CYP2C19 activ: activators of human cytochrome P450 2C19; P33261; recombinant CYP2C19, luciferin-H EGE luminescence; hits give high values; 0 = fully inhibited enzyme, 1 = untreated enzyme; activation factor at 5 µM; 96,000 tested, under 10 active;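 active = activation factor of at least 2 at 5 µM in the primary screen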;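 also: 0 = wells with 2.5 mM tranylcypromine and 1 = vehicle-only wells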
CYP2C9 act: increases human cytochrome P450 2C9 activity | P11712 | recombinant CYP2C9, luciferin-H conversion, luminescence; hits give high values; factor 1 = untreated enzyme, 0 = blocked | activation factor at 5 µM | 96,000 compounds, 1.4% hits | AID 1024;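 active = activation factor of 2 or more for CYP2C9 at a 5 µM dose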;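 also: 0 = sulfaphenazole-blocked wells and 1 = vehicle-only wells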
PLK1 PBD inh: blocks phosphopeptide binding to human Plk1 polo box domain. inhibition, %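 (tested at about 20 µM)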. Plk1 PBD phosphopeptide binding, fluorescence polarization. AID 693. P53350. 97,000 compounds, 0.13% hits; in the data active = inhibition above about 34%, passing the limit was not always enough
PLK1 kinase inh: PLK1 (human) kinase inhibition; P53350; recombinant PLK1 kinase, TR-FRET peptide phosphorylation; inhibition, % at 10 µM; 97,000 compounds, 0.53% hits; AID 619;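 active = inhibition of 50% or more in the single-concentration screen; inactive = inhibition below 50%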;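 also: 0% = DMSO max control and 100% = H-89 dihydrochloride min control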
* = called active by the depositor; . = no result given.

SMILES	CYP2C9 inh	CYP2C19 inhib	CYP2C19 activ	CYP2C9 act	PLK1 PBD inh	PLK1 kinase inh
Cc1ccc(N(CC(=O)Nc2c(C)n(C)n(-c3ccccc3)c2=O)S(C)(=O)=O)cc1C	.	.	.	.	2	-6
Cc1ccc(NS(=O)(=O)c2cc(C(=O)O)ccc2Cl)c(C)c1	.	.	.	.	7	-4
CCCNCc1cc(Cl)c(OCC)c(Cl)c1	.	.	.	.	-5	0
O=C(CN1CCN(c2ccccc2)CC1)N1CCN(c2ccccc2)CC1	38	26	0.7	0.6	-3	-5
Cc1cc(NC(=O)CSc2nc3sc4c(c3c(=O)n2C)CCCC4)no1	16	2	1	0.8	-17	-5
COCCOC(=O)C1=C(C)NC2=C(C(=O)CC(c3cccs3)C2)C1c1ccsc1 (centres undefined)	60*	58*	0.4	0.4	-47	-11
Cc1cccc(NC(=O)CN(C)S(=O)(=O)c2ccc(Br)cc2)n1	7	96*	0	0.9	-7	-5
COc1cc2c(cc1OC)CN(Cc1ccc(C)s1)CC2	33	86*	0.1	0.7	-1	-7
CC(=O)c1ccc(OCC(O)CN(C)Cc2cccs2)cc1 (centres undefined)	-2	19	0.8	1	13	0
CCOCCCNC(=O)c1ccccc1SC	-14	-3	1	1.1	-14	-6
O=C(CSc1nc2ccccc2c(=O)n1CCCO)NCc1ccccc1	44	31	0.7	0.6	-6	-10
CC(C)NC(=O)c1ccc(C2SCC(=O)N2Cc2ccccc2)cc1 (centres undefined)	.	.	.	.	8	-11
CCOC(=O)C1=C(c2ccccc2)NC(SCC(N)=O)=C(C#N)C1c1cccnc1 (centres undefined)	63*	68*	0.3	0.4	-26	-14
O=S(=O)(c1ccccc1Cl)N1CCCC1c1nc(-c2cccc(Cl)c2)no1 (centres undefined)	48	26	0.7	0.5	19	-7
CS(=O)(=O)N(CC(=O)Nc1ccccc1C(=O)NCCc1ccccc1)c1ccc2c(c1)OCCO2	94*	87*	0.1	0.1	2	-7
CCCCc1cc(=O)oc2cc(C)c(CN3CCCC3)c(O)c12	58*	50	0.5	0.4	14	-10
Cc1ccc(C2C(/C=C3/SC(=S)NC3=O)=C(c3cccs3)Oc3ccccc32)cc1 (centres undefined)	68*	1	1	0.3	43	-19
CCOc1ccc(NC(=O)CCN2CCN(c3ccccc3)CC2)cc1	33	8	0.9	0.7	4	-11
CCOC(=O)C1CCN(C(=O)COC(=O)COc2ccccc2OC)CC1	-22	5	1	1.2	1	16
CCOC(=O)c1nn(-c2ccccc2C)c2nc(-c3ccc(Cl)cc3)c(C#N)c(=O)n12	25	21	0.8	0.8	-16	-16
Cc1ccc(-n2c(-c3ccccc3)cc(=O)nc2C)cc1	-8	.	.	1.1	16	-1
COc1ccc(C2CC(=O)C3=C(C2)Nc2ncnn2C3c2ccccc2)cc1 (centres undefined)	37	41	0.6	0.6	-1	48
Cc1ccc2cc(CNC(C)C)c(=O)[nH]c2c1	4	4	1	1	-18	-8
O=S(=O)(Nc1ccc(S(=O)(=O)Nc2nccs2)cc1)c1ccc2c(c1)OCCO2	67*	-8	1.1	0.3	9	-13
Fc1ccc(Cn2nnnc2CN2CCc3ccccc3C2)cc1	47	58*	0.4	0.5	.	.
SMILES	CYP2C9 inh	CYP2C19 inhib	CYP2C19 activ	CYP2C9 act	PLK1 PBD inh	PLK1 kinase inh
CCOC(=O)c1c(C)[nH]c(C(=O)Cn2nnc(-c3ccccc3Cl)n2)c1C	82*	19	0.8	0.2	-8	-10
Cc1ccc(S(=O)(=O)NCCC(=O)O)cc1	-21	2	1	1.2	-18	-6
COc1ccc(CC(=O)N2CCCc3ccccc32)cc1OC	-14	38	0.6	1.1	6	-12
Cc1cc2ncn(C(=O)N3CCCCC3)c2cc1C	6	82*	0.2	0.9	-30	-7
COc1cc(NC(=O)C2CCCN2S(=O)(=O)c2ccc3c(c2)CCC(=O)N3)cc(OC)c1 (centres undefined)	60*	14	0.9	0.4	-6	-11
COc1ccc(N2CCN(S(=O)(=O)c3cccc4cccnc34)CC2)cc1	-155	82*	0.2	2.6*	-15	1
O=C(COC(=O)[C@@H]1CCCN1C(=O)c1cccs1)NCCc1ccccc1	19	60*	0.4	0.8	42	-6
COc1cccc(NC(=O)c2cccc(OC)c2OC)c1	-73	81*	0.2	1.7	-8	-7
Cc1cc(C2=CC(C)(c3cc(C)oc3C)Nc3nc(C(F)(F)F)nn32)c(C)o1 (centres undefined)	87*	41	0.6	0.1	-2	-9
Cc1ccc(C)n1/N=C1/NC(=O)CS1	9	-15	1.2	0.9	-23	-8
Cc1ccc(OCc2nc(-c3ccccn3)no2)cc1	32	41	0.6	0.7	-11	8
C=CCc1ccccc1OCC(O)CN1CCN(c2ccc(OC)cc2)CC1 (centres undefined)	8	50*	0.5	0.9	-14	-11
Cc1oc(-c2ccccc2Cl)nc1CSCC(=O)N1CCCC1	17	93*	0.1	0.8	14	-1
COCCOC(=O)C1=C(C)Nc2ncnn2C1c1ccccc1 (centres undefined)	1	0	1	1	9	-23
CCc1nc2ccccc2c(C(=O)OCCN2C(=O)c3ccccc3C2=O)c1C	57*	76*	0.2	0.4	3	-3
COC(=O)CNC(=O)CN1c2cccc3cccc(c23)S1(=O)=O	-109	14	0.9	2.1*	-12	-13
C/C(=N\O)c1ccc2c3c([nH]c2c1)CCCC3	2	31	0.7	1	8	-21
CC(C)(C)c1nnc2sc(SCCN3C(=O)c4ccccc4C3=O)nn2c1=O	47	22	0.8	0.5	14	-4
CCc1ccc(N2CC(C(=O)Nc3nnc(CC)s3)CC2=O)cc1 (centres undefined)	26	-18	1.2	0.7	21	-8
CNc1nnc(-c2ccc(N(C)C)cc2)s1	.	.	.	.	-14	-18
Cc1oc(-c2cccc(Cl)c2)nc1CN1CCCC(C(=O)NC(C)c2ccc3c(c2)OCCO3)C1 (centres undefined)	81*	87*	0.1	0.2	4	56*
Cc1ccc(/C=C/c2nc3ccccc3s2)s1	24	72*	0.3	0.8	4	-9
COc1nc2c(C)cccc2cc1-c1noc(-c2ccncc2)n1	50	63*	0.4	0.5	.	.
Cc1ccc(N=Cc2c(O)n(-c3cc(Cl)ccc3N3CCOCC3)c(=O)c3ccccc23)cc1C	24	-4	1	0.8	7	-6
COc1ccc(OC)c2sc(NC(=O)C3=COCCO3)nc12	31	13	0.9	0.7	-1	-16
O=C(Nc1cccnc1)c1ccc(F)cc1	.	.	.	.	21	-7
OC(COc1ccc2ccccc2c1)Cn1ccnc1 (centres undefined)	98*	100*	0	0	12	-5
